# Assay outcomes (PubChem)
# Shown are actives, neighbours in structure and some others; about 8% of the full set was active somewhere.
# MCF10A rerep – A quantitative high throughput screen for small molecules that induce DNA re-replication in MCF 10a normal breast cells; MCF 10A DNA re-replication, Hoechst nuclear intensity, 48 h; Potency, µM (highest dose often 46.1 µM), without a hit: top-dose activity, positive = re-replication, hits mostly activators; 350,000 tested, 2.9% active; further: % of control where 0% means no effect; nearly all actives have a fitted effect of over 50% in size
# KB-V1 cytotox – qHTS assay for MDR1-selective chemotherapeutics: Primary screen using the drug-selected MDR subline cells KB-V1; KB-V1 MDR cells viability, CellTiter-Glo, 72 h; Potency, µM (highest dose often 46.1 µM), most hits filed as cytotoxic; 400,000 tested, 3.4% active; further: on the % scale 0 is the no-effect control and ±100 the full control effect; nearly all actives have a fitted effect of over 60% in size
#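 Drug-selected KB-V1 cells, grown in DMEM lacking phenol red with 10% FBS, receive compound titrations; after three days at 37 degrees C, surviving cell ATP is quantified by CellTiter-Glo luminescence and responses normalized and curve-fitted.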
# HT1080-NT tox – qHTS for induction of synthetic lethality in tumor cells producing 2HG: qHTS for the HT-1080-NT fibrosarcoma cell line; HT-1080-NT fibrosarcoma viability, CellTiter-Glo ATP luminescence, 48 h; Potency, µM (doses to about 46.1 µM), without a hit: top-dose activity, negative = less viability, hits mostly cytotoxic; 360,000 tested, 1.6% active; AID 686970, 2013;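 further: NT is the 2HG producing partner of a matched IDH1 knockdown line; 0% = DMSO-treated cells and -100% = media-only wells without cells; nearly all actives have a fitted effect of over 55% in size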
#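 Luminescent CellTiter-Glo readout after 48 hours of compound exposure at 37 degrees C defined viability of HT-1080-NT cells. Activity was normalized to DMSO wells and cell-free media wells; concentration-response curves were fitted and assigned curve classes.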
# SW480 rerep – A quantitative high throughput screen for small molecules that induce DNA re-replication in SW480 colon adenocarcinoma cells; SW480 DNA re-replication, Hoechst DNA content imaging, 48 h; Potency, µM (top dose mostly 46.1 µM), for the others: at the top dose re-replication activation, hits mostly activators; 340,000 tested, 1.8% active; AID 624297, 2012; further: % of control where 0% means no effect; nearly all actives have a fitted effect of over 55% in size
#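 Treated cells incubate 48 hr (37 C, 5% CO2), are stained 40 min with Hoechst, and nuclear fluorescence is enumerated; a rise in nuclei with high DNA signal marks re-replication.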
# HT1080 IDH1KD tx – qHTS for induction of synthetic lethality in tumor cells producing 2HG: qHTS for the HT-1080-IDH1KD cell line; Potency, µM (top dose mostly 46.1 µM), inactives show at the highest dose activity, negative = toxicity, usual class: cytotoxic; HT-1080 IDH1 knockdown viability, ATP luminescence, 48 h; 360,000 tested, 2% active; AID 686971, 2013;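 further: 0% = DMSO wells and -100% = cell-free medium wells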
#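 Luminescent ATP read-out (CellTiter-Glo, 10 min at room temperature) after 48 h compound exposure at 37 °C gave viability of IDH1-knockdown HT-1080 cells. Activity was normalised to DMSO and cell-free wells, then fitted as concentration-response curves.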
# KB-3-1 tox – qHTS assay for MDR1-selective chemotherapeutics: Primary screen using the parental adenocarcinoma cell KB-3-1. KB-3-1 viability, CellTiter-Glo ATP luminescence, 72 h. Potency, µM (top dose mostly 46.1 µM), usual class: cytotoxic. 400,000 tested, 1.4% active. AID 1347075, 2019; further: on the % scale 0 is the no-effect control and ±100 the full control effect; nearly all actives have a fitted effect of over 60% in size
#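 Luminescent ATP read-out (CellTiter-Glo) measures survival of drug-naive KB-3-1 cells after 72 h compound exposure at 37 °C. Titration series was screened from lowest to highest concentration, with DMSO vehicle plates as background controls.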
# Starred values were filed as active, the others as inactive; i = inactive; ? = inconclusive; . = not tested or not shown; ! = not confirmed by another sample; [ ] = dose if it differs, or a comment. The call rests on the fitted dose curve; in most records, active means well fitted curve in the direction sought with a large enough effect; inconclusive means small, poorly fitted or top-dose-only effect, or another doubt; inactive means no such curve, though single readings can be large; an effect the other way counts as inactive or inconclusive. Potency means the concentration at half of the fitted maximal effect.
SMILES,MCF10A rerep,KB-V1 cytotox,HT1080-NT tox,SW480 rerep,HT1080 IDH1KD tx,KB-3-1 tox
O=C(/C=C/c1ccc(Cl)cc1)c1cccnc1,?,?,-20%,?,?,?
O=C(COC(=O)Cc1cccc(F)c1)NC(=O)NC1CCCCC1,0%,i,8%,-58%,7%,i
Cc1ccc(S(=O)(=O)N2CCCCC2)cc1C(=O)N1CCN(c2ccccn2)CC1,1%,i,3%,-6%,2%,i
CCCCCC[n+]1ccccc1/C=C/c1ccc(N(C)C)cc1,.,i,7.3µM*,.,1.2µM*,?
CC(=O)N1CCC2(CC1)NC(=O)N(c1ccccc1)N2,7%,i,5.2µM*,8%,4.1µM*,i
COc1cc(C2CC(=O)N(Cc3cccc(F)c3)c3ccccc3S2)cc(OC)c1OC (stereo not drawn),.,16µM*,.,.,.,?
Cc1sc2ncn(CC(=O)N(C)c3ccc(Br)cc3)c(=O)c2c1S(=O)(=O)N1CCC(C)CC1,.,i,.,.,.,i
CCOc1ncccc1C(=O)Nc1ccccc1C(=O)NCc1ccc2c(c1)OCO2,?,5.2µM*,-5%,13%,-15%,i
O=C(CS(=O)c1ccc(C(F)(F)F)cc1[N+](=O)[O-])Oc1ccccc1 (stereo not drawn),7.3µM*,?,16µM*,?,16µM*,?
CCC(=O)N1CCN(c2nc(CC)nc3sc4c(c23)CCCC4)CC1,13%,?,-28%,2%,-15%,i
CCCSCCCNC(=O)CN1C(=O)COc2ccc(S(=O)(=O)N3CCCCCC3)cc21,.,i,.,.,.,i
Cc1ccc(CN2CCCNC2=O)cc1,-17%,i,10%,-6%,0%,i
C/C(=N/NC(=O)c1ccc(C)nc1)c1ccc2c(c1)CCCC2,?,10µM*,16µM*,?,23µM*,?
CCOC(=O)c1c(N)sc2c1CCN(Cc1ccccc1)C2,?,i,.,-2%,.,15µM*!
Cc1nnc(SC(=O)N2c3ccccc3Sc3ccccc32)s1,3%,?,8.9µM*,-1%,7.1µM*,i
O=C(CN1CCOCC1)Nc1ncc(Cc2cccc(Cl)c2Cl)s1,?,i,-1%,-4%,-9%,i
CCc1nc2cc(Cl)c(Cl)cc2[nH]1,-3%,?,-2%,1%,-17%,i
COc1ccc(Sc2ccccc2CN(C)C)cc1OC,-3%,i,-2%,3%,-9%,i
Brc1cccc(/C=N\n2cnnc2)c1,21%,?,9%,-6%,0%,i
COc1ccc(NS(=O)(=O)c2ccc(OC)c(N(C)S(=O)(=O)c3ccc(Cl)cc3)c2)cc1,3%,?,14µM*,9%,?,i
c1ccc(-n2nnnc2Cc2nnnn2-c2ccccc2)cc1,1%,i,16%,-1%,1%,i
CCCc1c(-c2cccc(Cl)c2)ncn1Cc1cccc(-c2ccccc2)c1,.,21µM*,?,.,23µM*,?
Cc1ccc(C)c(N2CCN(C(=O)c3ccc(Cn4c(=S)[nH]c5ccc(N6CCOCC6)cc5c4=O)cc3)CC2)c1,5.8µM*,i,-1%,22%,7%,i
COc1ccc(S(=O)(=O)Nc2c(O)ccc3ccccc23)cc1OC,16µM*,i,-18%,4%[9.22 µM],-18%,i
CCOC(=O)C(C)Sc1ccc2nnc(-c3ccc(F)cc3)n2n1 (stereo not drawn),16%,15µM*!,18%,2%,9%,?
SMILES,MCF10A rerep,KB-V1 cytotox,HT1080-NT tox,SW480 rerep,HT1080 IDH1KD tx,KB-3-1 tox
COc1cccc(CNc2ncnc3ccc(-c4c(C)noc4C)cc23)c1,?,?,.,-22%,.,i
O=C(CC(C(=O)O)c1ccc(Cl)cc1)c1ccccc1 (stereo not drawn),0%,i,-1%,-6%,11%,i
COc1ccccc1NC(=S)N(CCN(C)C)C(C)c1ccncc1 (stereo not drawn),-2%,?,?,-7%,7%,i
COc1cccc(NC(=O)CSc2nc3c(sc4ccccc43)c(=O)n2CCN(C)C)c1,-2%,i,2%,-11%,-10%,i
CCC(C)C(=O)Nc1nnc(-c2cccs2)s1 (stereo not drawn),-34%,i,28%,-3%,21%,i
CCOc1ccc(NC(=O)Cc2c(O)c3ccccc3[nH]c2=O)cc1,1%,i,1%,0%,-2%,i
O=C1N=C(N2CCC(Cc3ccccc3)CC2)S/C1=C/c1cn[nH]c1-c1ccccc1,?,23µM*,0%,0%,-10%,i
CCOC(=O)CCCCCC(=O)Nc1ccc2c(c1)C(=O)N([C@H](C)CO)C[C@H](C)[C@@H](CN(C)S(C)(=O)=O)OCCCC[C@@H](C)O2,.,?,11%,.,15%,i
O=C(CNS(=O)(=O)c1ccc(Br)s1)N1CCN(c2ccc(F)cc2)CC1,11%,18µM*!,-2%,0%,-1%,23µM*!
O=C(Nc1cccc(C(F)(F)F)c1)N(Cc1ccc(Cl)cc1)CC(O)C(F)(F)F (stereo not drawn),?,?,16µM*,29%,18µM*,?
Cn1c(NCc2cccs2)nc2ccccc21,2%,i,-2%,-5%[9.22 µM],3%,i
Cc1ccc(SCCNC(=O)c2ccc([N+](=O)[O-])c(C)c2)cc1,5%,i,2%,-1%,4%,i
COc1ccc(CCN(C)C(=S)NC(=O)c2ccc(F)cc2Cl)cc1OC,-6%,15µM*,4%,-10%,-1%,i
Cc1nn(-c2cc(N3CCCCC3)ccc2N)c(=O)c2ccccc12,-1%,i,3%,0%,3%,i
COc1ccc(OC)c(-c2cnc(OC(C)(C)C)nc2OC(C)(C)C)c1,?,?,?,?,13µM*,?
COc1ccc2ccccc2c1C1NC(=O)c2ccccc2N1 (stereo not drawn),5.2µM*,5.8µM*,5.2µM*,8.2µM*,?,2.3µM*
CCOC(=O)N1CCN(c2c(NCc3ccc(F)cc3)c(=O)c2=O)CC1,?,i,5.2µM*,3.3µM*,5.2µM*,5.2µM*
